Measurements from PubChem BioAssay AID1159580 (chemical genetic matrix, 2015).
Several values for one entry are separate records, joined by “and”; a condition that tells them apart may be missing. Equal entries are not always repeated. In all, about 5,500 compounds went through this assay and about 2,000 (36%) were called active. Not shown: some 18% with an inconclusive outcome. No stated cut-off is given here; in the data, active means normalized growth mostly below about 0.91 (no sharp cut-off); inconclusive means no clear call, values can overlap the other calls; inactive means mostly above about 0.92. The list shows a part of the results.

Experiment: chemical genetic growth profiling, strain panel (AID 1159580);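 further: tested at 20 µM; growth read once vehicle control cultures reached saturation at 30 °C; 1 = growth at the plate median or of vehicle wells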
Details: S. cerevisiae deletion strains, growth OD

Measured: normalized growth

O=C(NCCSCc1ccco1)Nc1cc(Cl)cc(Cl)c1
inactive: locus YAR019C, strain CDC15, stronger effect = lower value 0.958 | locus YBL105C, strain PKC1, stronger effect = lower value 0.96 | locus YBR135W, strain CKS1, stronger effect = lower value 0.954 | locus YBR136W, strain MEC1, stronger effect = lower value 0.963 | locus YBR160W, strain CDC28, stronger effect = lower value 0.957 | locus YBR229C, strain ROT2, stronger effect = lower value 0.976 | locus YDL017W, strain CDC7, stronger effect = lower value 0.956 | locus YDL028C, strain MPS1, stronger effect = lower value 0.966 | locus YDL101C, strain DUN1, stronger effect = lower value 0.97 and 0.977 | locus YDL108W, strain KIN28, stronger effect = lower value 0.958 | locus YDL132W, strain cdc53, stronger effect = lower value 0.949 | locus YDL214C, strain PRR2, stronger effect = lower value 0.894 | locus YDR052C, strain DBF4, stronger effect = lower value 0.972 | locus YDR054C, strain cdc34, stronger effect = lower value 0.942 | locus YDR150W, strain NUM1, stronger effect = lower value 0.908 | locus YDR226W, strain ADK1, stronger effect = lower value 0.965 | locus YDR477W, strain SNF1, stronger effect = lower value 0.885 | locus YEL061C, strain CIN8, stronger effect = lower value 0.984 | locus YER123W, strain YCK3, stronger effect = lower value 0.842 | locus YER133W, strain GLC7, stronger effect = lower value 0.895 | locus YFL009W, strain cdc4, stronger effect = lower value 0.956 | locus YFL029C, strain CAK1, stronger effect = lower value 0.951 | locus YFR003C, strain YPI1, stronger effect = lower value 0.962 | locus YFR019W, strain FAB1, stronger effect = lower value 0.897 | locus YFR028C, strain CDC14, stronger effect = lower value 0.956 | locus YGR040W, strain KSS1, stronger effect = lower value 0.893 | locus YGR052W, strain FMP48, stronger effect = lower value 0.967 | locus YGR078C, strain PAC10, stronger effect = lower value 0.957 | locus YGR092W, strain DBF2, stronger effect = lower value 0.914 | locus YHR079C, strain IRE1, stronger effect = lower value 0.853 | locus YHR082C, strain KSP1, stronger effect = lower value 0.866 | locus YHR087W, strain rtc3, stronger effect = lower value 0.966 | locus YHR205W, strain SCH9, stronger effect = lower value 0.86 | locus YIL147C, strain SLN1, stronger effect = lower value 0.955 | locus YJL095W, strain BCK1, stronger effect = lower value 0.815 | locus YJL128C, strain PBS2, stronger effect = lower value 0.928 | locus YJL157C, strain FAR1, stronger effect = lower value 0.893 | locus YJR016C, strain ILV3, stronger effect = lower value 0.96 | locus YJR043C, strain POL32, stronger effect = lower value 0.932 | locus YJR066W, strain TOR1 (second series), stronger effect = lower value 0.946 | locus YJR066W, strain TOR1, stronger effect = lower value 0.824 | locus YJR075W, strain HOC1, stronger effect = lower value 0.958 | locus YKL048C, strain ELM1, stronger effect = lower value 0.934 | locus YKL067W, strain YNK1, stronger effect = lower value 0.898 | locus YKL101W, strain HSL1, stronger effect = lower value 0.911 | locus YKL193C, strain SDS22, stronger effect = lower value 0.942 | locus YKL203C, strain TOR2, stronger effect = lower value 0.916 | locus YLR058C, strain SHM2 (second series), stronger effect = lower value 0.953 | locus YLR085C, strain ARP6, stronger effect = lower value 0.865 | locus YLR133W, strain CKI1, stronger effect = lower value 0.893 | locus YLR403W, strain SFP1, stronger effect = lower value 0.868 | locus YML070W, strain DAK1, stronger effect = lower value 0.879 | locus YML094W, strain GIM5, stronger effect = lower value 0.918 | locus YMR001C, strain CDC5, stronger effect = lower value 0.954 | locus YMR205C, strain PFK2 (second series), stronger effect = lower value 0.914 | locus YMR219W, strain ESC1, stronger effect = lower value 0.976 | locus YMR263W, strain SAP30, stronger effect = lower value 0.917 | locus YMR277W, strain FCP1, stronger effect = lower value 0.952 | locus YNL006W, strain LST8, stronger effect = lower value 0.951 | locus YNL020C, strain ARK1, stronger effect = lower value 0.879 | locus YNL153C, strain GIM3, stronger effect = lower value 0.97 | locus YNL161W, strain CBK1, stronger effect = lower value 0.96 | locus YNL183C, strain NPR1, stronger effect = lower value 0.845 | locus YNL207W, strain RIO2, stronger effect = lower value 0.943 | locus YNL222W, strain SSU72, stronger effect = lower value 0.953 | locus YNL298W, strain CLA4 (second series), stronger effect = lower value 0.879 | locus YNL307C, strain MCK1 (second series), stronger effect = lower value 0.888 | locus YNL322C, strain KRE1, stronger effect = lower value 0.96 | locus YNR030W, strain Alg12, stronger effect = lower value 0.897 | locus YOL078W, strain AVO1, stronger effect = lower value 0.948 | locus YOL136C, strain PFK27, stronger effect = lower value 0.853 | locus YOR061W, strain CKA2, stronger effect = lower value 0.9 | locus YOR119C, strain RIO1, stronger effect = lower value 0.954 | locus YOR231W, strain MKK1, stronger effect = lower value 0.863 | locus YOR329C, strain SCD5, stronger effect = lower value 0.956 | locus YPL031C, strain PHO85, stronger effect = lower value 0.872 | locus YPL055C, strain LGE1, stronger effect = lower value 0.858 | locus YPL153C, strain RAD53, stronger effect = lower value 0.894 | locus YPL204W, strain HRR25, stronger effect = lower value 0.867 | locus YPL209C, strain IPL1, stronger effect = lower value 0.958 | locus YPL241C, strain CIN2, stronger effect = lower value 0.937 | locus YPR025C, strain CCL1, stronger effect = lower value 0.952 | locus YPR106W, strain ISR1, stronger effect = lower value 0.959 | locus YPR111W, strain DBF20, stronger effect = lower value 0.957 | locus YPR135W, strain CTF4, stronger effect = lower value 0.841 | strain NNK1, stronger effect = lower value 0.952 | strain TSCII, stronger effect = lower value 0.954
0.822 (inactive) and 0.683 (active): locus YHR030C, strain SLT2, stronger effect = lower value
active: locus YAL013W, strain DEP1, stronger effect = lower value 0.915 | locus YDL134C, strain PPH21, stronger effect = lower value 0.724 | locus YLR039C, strain RIC1, stronger effect = lower value 0.769 | locus YLR113W, strain HOG1, stronger effect = lower value 0.842 | locus YLR262C, strain YPT6, stronger effect = lower value 0.759 | locus YPL256C, strain CLN2, stronger effect = lower value 0.818
